The sample as a whole holds a higher share of hits than the screen did.
Shiga toxin inh: Shiga toxin inhibition | Vero cells, Shiga toxin protein synthesis inhibition reporter | inhibition, % at 38.7 µM | 290,000 compounds, 9.2% hits; in the data active = inhibition mostly above about 28%, no sharp cut-off; inactive = mostly below about 43%; also: 0% is about no effect
CHX counter: affects cycloheximide protein synthesis inhibition readout, counter-screen. cell reporter, cycloheximide protein synthesis inhibition counterscreen. max response, %. 300,000 compounds, 12% hits. AID 2314; in the data active = max response mostly above about 13%, no sharp cut-off; inactive = mostly below about 14%; also: read at 38.3 µM for the half of the compounds with a filed dose; 0% is about no effect
NS1 inh: blocks influenza NS1 protein function; Potency, µM (top dose mostly 46.1 µM), without a hit: at the highest dose activity, positive = more growth; AID 2326; 270,000 compounds, 0.4% hits; calls by dose curve; also: potency is read from the fitted curve at half-maximal effect; actives are rising curves; nearly all actives have a fitted effect of over 50% in size
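In this qHTS, NS1 from influenza A is expressed in budding yeast, where it slows growth. Cells are switched from glucose to 2% galactose medium (pH 6.0, -URA), treated with compound, and growth recovery is read at OD600.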
AmpC no deterg: inhibitors of E. coli AmpC beta-lactamase without detergent. P00811. AmpC nitrocefin hydrolysis, absorbance 480 nm, 0.0001% Triton. Potency, µM (titrated, usually from 57.1 µM), inactives show top-dose activity change, negative = inhibition, most hits filed as inhibitors. 330,000 compounds, 0.52% hits;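 also: potency is read from the fitted curve at half-maximal effect; plate controls were no compound for no effect and no enzyme for full effect; nearly all actives have a fitted effect of over 20% in size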
Target sequence (P00811 whole entry, looked up): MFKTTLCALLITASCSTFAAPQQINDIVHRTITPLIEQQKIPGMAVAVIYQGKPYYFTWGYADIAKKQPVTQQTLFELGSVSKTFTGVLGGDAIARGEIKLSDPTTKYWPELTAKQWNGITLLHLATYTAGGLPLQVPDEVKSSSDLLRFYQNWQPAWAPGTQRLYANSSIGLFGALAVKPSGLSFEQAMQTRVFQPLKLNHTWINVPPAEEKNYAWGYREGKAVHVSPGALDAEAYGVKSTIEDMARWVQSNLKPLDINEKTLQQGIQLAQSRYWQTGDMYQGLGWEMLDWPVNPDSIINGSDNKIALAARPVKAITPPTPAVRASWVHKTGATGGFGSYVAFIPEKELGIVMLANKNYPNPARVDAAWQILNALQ
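AmpC (5.3 nM in the dispensed reagent) in 20 mM phosphate pH 7.0 with 0.01% (detergent screen) or 0.0001% Triton X-100 was preincubated with compounds for 15 min at room temperature. Nitrocefin was then added from an 800 uM solution, and hydrolysis was followed at 480 nm.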
AmpC detergent: inhibitors of E. coli AmpC beta-lactamase with detergent; AmpC hydrolysis of nitrocefin, absorbance 480 nm, 0.01% Triton; Potency, µM (top dose mostly 114 µM), without a hit: at the highest dose activity change, negative = inhibition, actives largely listed as inhibitors; 370,000 compounds, 0.041% hits; AID 485294;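 also: potency is read from the fitted curve at half-maximal effect; 0% = no-compound wells and -100% = no-enzyme wells; nearly all actives have a fitted effect of over 25% in size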
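20 mM phosphate pH 7.0 + 0.01% (detergent screen) or 0.0001% Triton X-100; 5.3 nM AmpC reagent; cpd preinc 15 min RT; nitrocefin (800 uM stock) to start; A480 q20 s × 4 min; Activity was normalised to no-enzyme and no-compound control wells.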
Numbers without * were called inactive; ? = inconclusive; nt = not tested or not shown; + = active, no number. Unless noted, calls follow the shape of the dose curve; as a rule, active = well fitted curve in the direction sought with a large enough effect; inconclusive = small, poorly fitted or top-dose-only effect, or another doubt; inactive = no such curve, though single readings can be large; an effect the other way counts as inactive or inconclusive.

SMILES	Shiga toxin inh	CHX counter	NS1 inh	AmpC no deterg	AmpC detergent
CCCN1CCN(c2nnc(-n3cccc3C(=O)Nc3ccccc3C(F)(F)F)s2)CC1	nt	nt	nt	nt	2.2%
CC(=O)Nc1cccc(C(=O)OCC(=O)NC(C)c2ccc(F)cc2)c1 (stereo not drawn)	20.3	-1.8	nt	14.0%	-16.7%
COc1ccc(C2=CC(c3ccccc3Cl)n3nc(-c4ccc(C)cc4)nc3N2)cc1 (stereo not drawn)	nt	nt	nt	nt	4.0%
CC1C(=O)O[C@@H]2C[C@@H](C)[C@@H]3CCC(=O)[C@@]3(C)[C@@H](O)[C@H]12 (stereo partly drawn)	-8.9	3.2	-5.5%	-0.8%	3.8%
Oc1ccc(-c2nccc(-c3ccc(F)cc3)n2)cc1	88.0*	80.7*	-4.6%	-29.6%	7.2%
Cc1cccc(NC(=O)N2CCC3(CC2)Oc2ccccc2C(=O)N3Cc2ccccc2F)c1C	nt	nt	nt	nt	24.4%
COc1cc(C)nn1-c1ccc(Cl)cc1	-3.7	-2.8	-1.9%	-9.3%	1.4%
CC(C)OCCCN1CC(=O)N2C(c3ccccc3)c3[nH]c4ccccc4c3C[C@H]2C1=O (stereo partly drawn)	55.8*	20.9*	-7.6%	125.6%	-16.8%
CCCN1C(=O)c2ccccc2CC1(C)C(=O)NC1CCCCC1 (stereo not drawn)	nt	nt	nt	nt	15.6%
N#Cc1c(-c2ccccc2)cc(-c2ccccc2)nc1SCC(O)CS(=O)(=O)Cc1ccc(Cl)cc1 (stereo not drawn)	nt	nt	nt	nt	5.3%
O=C(NCc1ccco1)c1sc2cc(F)ccc2c1Cl	85.9*	38.6*	-5.7%	-49.5%	-13.9%
COc1ccc(NC(=O)c2cccc(NC(=O)c3ccccc3)c2)cc1	24.8	17.9*	-10.6%	-37.0%	-11.0%
C/C(=N\Nc1nc(-c2ccccc2O)nc2ccccc12)c1ccccc1	22.6	2.3	1.9%	-18.1%	-0.6%
O=c1[nH]c(COc2ccc(Br)cc2Cl)nc2ccccc12	104.3*	37.3*	0.6%	-42.9%	3.3%
CCOc1ccc(C(=O)O/N=C(\N)c2ccccn2)cc1	-19.5	-12.5	-33.1%	-2.2%	-13.3%
COC(C(=O)N/N=C(\C)c1ccc(C)cc1)c1ccccc1 (stereo not drawn)	18.8	11.1*	-6.8%	1.0%	-1.7%
CCOc1ccccc1/C=N/NC(=O)c1cc(C(C)C)[nH]n1	65.5*	36.4*	-4.8%	61.6%	-3.8%
C[C@H](CO)N1C[C@H](C)[C@@H](CN(C)Cc2ccc(C(=O)O)cc2)Oc2c(NS(=O)(=O)c3cn(C)cn3)cccc2C1=O	nt	nt	nt	-19.3%	nt
COc1ccccc1N=c1oc2cc(O)ccc2cc1C(=O)NCC1CCCO1 (stereo not drawn)	11.7	17.4*	-7.0%	1.6%	3.7%
CCC(Oc1ccccc1)C(=O)Nc1ncc([N+](=O)[O-])s1 (stereo not drawn)	12.2	2.3	-84.0%	-29.4%	7.4%
Cc1ccsc1/C=N/Nc1ccc(C(=O)O)cc1	4.0	-2.7	-45.3%	-23.3%	3.7%
CCOC(=O)NC1(NCc2ccccc2)Oc2ccccc2O1	-0.7	15.6*	-3.4%	-16.1%	-4.5%
COc1ccc(C(=O)C2CCCN(C(=O)c3noc4c3CCCC4)C2)c(C)c1 (stereo not drawn)	-6.0	1.3	-4.7%	54.0%	1.6%
CN(C(=O)c1cccnc1)c1nnc(-c2ccccn2)s1	138.1	50.9*	-4.3%	-0.9%	7.3%
Cc1ccsc1/C=C/c1ccc2cccc(O)c2n1	72.4*	66.3*	-179.5%	-36.0%	3.1%
SMILES	Shiga toxin inh	CHX counter	NS1 inh	AmpC no deterg	AmpC detergent
COc1cccc(NC(=O)CSc2ccccn2)c1	69.5*	61.5*	-8.9%	-26.2%	-15.0%
CCn1cc(C(=O)Nc2cccc(C(=O)OC)c2)c(=O)c2ccc(C)nc21	-19.7	-0.5	-4.0%	-20.0%	0.2%
CCCCSCc1nc2ccccn2c1Br	56.4*	31.4*	nt	-2.9%	-2.1%
O=C(NC1=NCCS1)c1sc2cc(F)ccc2c1Cl	96.2*	76.9*	-1.4%	-37.7%	-0.2%
CC1CCc2c(sc(NC(=O)c3cccs3)c2C(=O)O)C1 (stereo not drawn)	80.9*	47.3*	-86.8%	-28.0%	0.7%
CC(=O)N1CCc2cc(S(=O)(=O)NCCC(=O)Nc3ccc4c(c3)OCCO4)ccc21	65.9	29.9*	4.7%	-16.1%	0.3%
Cc1cc(C)n(CCc2nc3c4ccccc4nc(N4CCN(c5ccccc5)CC4)n3n2)n1	nt	nt	nt	nt	4.8%
CCc1ccc(C(=O)NNc2cc(Cl)ccc2Cl)cc1	13.4	1.8	-8.8%	-40.8%	7.9%
O=C(Cn1c(=O)oc2cc(S(=O)(=O)N3CCCCC3)ccc21)NCc1ccc(Cl)cc1	nt	nt	nt	nt	2.0%
Cc1ccc2c(c1)Sc1c(ccc3ccccc13)N2	84.6*	53.5*	8.4%	-44.9%	8.0%
COc1ccc(C(=O)N/N=C(\C)Cn2nc([N+](=O)[O-])cc2C)cc1	58.4*	15.7	3.2%	-28.6%	-3.7%
COc1ccc2oc(=Nc3cccc(F)c3)c(C(N)=O)cc2c1	72.8*	34.2*	nt	5.5%	-4.9%
Cc1csc(SCCN2C(=O)c3ccccc3C2=O)n1	102.0*	40.0*	-4.9%	-10.5%	?
Cc1nn(-c2cccc(C(F)(F)F)c2)c(=O)c2ccccc12	nt	15.6*	-32.4%	-0.8%	?
Cc1cccc(C(=O)Nc2ccc3c(c2)C(=O)NC3=O)c1	18.2	20.9*	-8.8%	-29.7%	-10.3%
N#Cc1ccc(-c2csc(NC3=NCCCCC3)n2)cc1	73.2*	19.8*	14.3%	-2.7%	-0.6%
Cc1ccc(CNc2ccc(N3CCOCC3)cc2)s1	93.3*	48.3*	0.7%	-1.6%	?
CCCCC(Br)C(=O)Nc1ccc(S(=O)(=O)Nc2cc(C)nc(C)n2)cc1 (stereo not drawn)	-7.5	-6.0	2.6%	-11.5%	0.7%
C=CCNc1ncnc2c1cnn2-c1ccc(C)cc1C	66.8*	24.6*	-4.2%	-4.8%	?
CC(SCC(=O)Nc1ccc(S(=O)(=O)N2CCCCC2)cc1)C(=O)O (stereo not drawn)	-10.5	9.7	7.5%	-21.7%	-13.8%
CC(C)(C)C(=O)NC(=S)NNC(=O)c1sc2ccccc2c1Cl	26.3	47.6*	-14.8%	-22.3%	?
O=C(Nc1ncc([N+](=O)[O-])s1)c1ccco1	67.7*	37.5*	-105.3%	-5.5%	6.8%
COc1cccc(CNC(=O)CSc2nc(=O)[nH]c3c2CCC3)c1	nt	nt	nt	nt	2.2%
COc1ccc(NC(=O)/C=C/c2ccc(F)cc2)cn1	107.7*	51.1*	-29.0%	-32.5%	?
Cc1onc(-c2ccccc2Cl)c1C(=O)N(C)C1CCCCC1	-2.1	-1.0	-8.9%	43.8%	?
CC(C)NC(=O)C1CCN(C(=O)N2CCOc3ccc(Cl)cc32)CC1	nt	nt	nt	nt	0.6%
